Screen size: about 290,000 compounds; about 370 (0.13%) were called active. This is one part of a sample in which actives are shown more often than they occur.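 Rule for the calls: active = spots per cell inhibited over 60%, with over 100 cells counted and total cytoplasm intensity under 500,000; inconclusive = wells with under 100 cells, flagged as likely toxic; inactive = the rest.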 Measured potencies and affinities stand elsewhere.

The assay deals with G-protein coupled receptor 55 (Homo sapiens) (UniProt Q9Y2T6). The assay is described as follows: inhibition of LPI-stimulated GPR55 beta-arrestin translocation – imaging, U2OS, beta-arrestin-GFP, LPI agonist, primary screen (AID 2013).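 Note: U2OS cells stably carrying GPR55 and arrestin-GFP stimulated by 5 µM LPI near EC80; imaged beta-arrestin-GFP aggregate spots per cell after agonist stimulation; plate controls were LPI-stimulated DMSO wells for no effect and DMSO wells without LPI for full effect.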 The following applies: LPI antagonism, at 10 µM, hits give high values.
Sequence of G-protein coupled receptor 55 (Homo sapiens) (Q9Y2T6 whole entry, looked up): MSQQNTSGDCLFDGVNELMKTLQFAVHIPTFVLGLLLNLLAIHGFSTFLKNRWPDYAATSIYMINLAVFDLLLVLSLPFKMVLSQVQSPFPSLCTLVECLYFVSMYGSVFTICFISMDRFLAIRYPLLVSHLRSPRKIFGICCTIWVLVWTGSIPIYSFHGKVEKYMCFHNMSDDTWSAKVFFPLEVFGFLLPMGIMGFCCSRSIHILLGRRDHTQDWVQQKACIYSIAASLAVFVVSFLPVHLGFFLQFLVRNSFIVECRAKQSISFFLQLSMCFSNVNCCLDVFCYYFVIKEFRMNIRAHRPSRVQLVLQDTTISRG
For orientation: inhibition means the relative decrease from the control value, in per cent. For the molecule `CCN1C(=NCCc2cccnc2)N[C@@H](c2ccccc2)C(C(=O)OC)=C1C`, the inhibition was -18.1% (inactive).
With `O=C(Nc1nnc(-c2ccccc2)o1)c1cc(Cl)sc1Cl` the figure was -2.3% (inactive).
The value for `CCCCOc1ccc(-c2nnn(CC(=O)NCCc3c[nH]c4ccccc34)n2)cc1` was 4% (inactive).
With `CCCC(=O)NC(c1ccccc1Cl)c1ccc2cccnc2c1O` (stereo not given) the figure was 11.4% (inactive); with `COCCN=C1N[C@@H](c2ccccc2)C(C(=O)OC)=C(C)N1Cc1ccccc1`, 31.4% (inactive).
On to `CCCc1ccc(Oc2c(-c3ccc(O)c(C)c3O)n[nH]c2C)cc1`, for which the inhibition was 1% (inactive).
The value for `COc1ccc(C2(C(=O)N3CCC(n4nc(-c5ccccc5)oc4=O)CC3)CC2)cc1` was 7.7% (inactive); that for `COc1ccccc1C1C(C#N)=C(N)Oc2c1c(-c1ccccc1)nn2-c1ccccc1` (stereo not given) was 96.3% (active).
As for `O=C(Cn1c(=O)oc2ccccc21)N1CCCC1`, the inhibition is -1.8% (inactive).
The value for `COc1cccc(C(=O)Nc2cc(C(=O)NCc3ccc(C)cc3)ccc2N2CCC3(CC2)CC(c2ccccc2)=NO3)c1` was 10.8% (inactive).
The value for `COc1ccc(Oc2c(-c3ccc(O)cc3O)n[nH]c2C)cc1` was 11% (inactive); that for `CCCCCCCCOC(=O)CCc1c(C)[nH]c(=S)[nH]c1=O` was -16.9% (inactive).
The value for `CN(C)CCNC(=O)COc1ccc(C23CC4CC(CC(C4)C2)C3)cc1` was 33.6% (inactive).
Turning to `COc1ccc(-c2nnn(CC(=O)NCCc3ccc(OC)c(OC)c3)n2)cc1`, the inhibition was -2.6% (inactive).
Regarding `Cc1ccc(-c2ccccc2[C@@H]2C[C@H]3CN(C)C(=O)[C@]34CCCN24)o1`, the inhibition is -2.8% (inactive).
The value for `COc1ccc2c(C)cc(SCn3nnc4ccccc4c3=O)nc2c1` was -3.7% (inactive); that for `O=C(O)c1cc(NS(=O)(=O)c2ccc(NCc3ccccc3)c([N+](=O)[O-])c2)cc(C(=O)O)c1` was 58.9% (inactive).
With `CCc1nnc(NS(=O)(=O)c2ccc(NC(=O)/C=C/c3ccc(F)cc3)cc2)s1` the figure was 1.5% (inactive); with `CC1=CC(C)(C)N2C(=O)C3(NCCc4c3[nH]c3ccccc43)c3cc(C)cc1c32` (stereo not given), 6.1% (inactive).
The value for `CC1(C)CC(=O)C=C(NCC2CCCO2)C1` (stereo not given) was 3.1% (inactive); that for `O=C(O)c1cc(NC(=O)c2ccc(Cl)c([N+](=O)[O-])c2)cc(C(=O)O)c1` was 6.4% (inactive).
As for `C=C1C(=O)O[C@H]2C[C@]3(C)C([C@@H](OC(=O)/C(C)=C/C)[C@H]12)[C@](C)(O)CC[C@H]3O` (stereo not given in full), the inhibition was 10.2% (inactive).
With `CC(=O)O[C@@H]1[C@H]2[C@@H](C[C@@H](C)[C@@H]3C=CC(=O)[C@@]13C)OC(=O)[C@@H]2C` the figure was -2% (inactive); with `COC(=O)CCC(=O)OC1(C)C(=O)C=C2C=C(C3CC3)N(C3CC3)C=C2C1=O` (stereo not given), 5.7% (inactive).
With `O=C1C2C3C=CC(C3)C2C(=O)N1CCCCCCN1C(=O)C2C3C=CC(C3)C2C1=O` (stereo not given) the figure was 12% (inactive).
With `COc1ccccc1N1CCN(C(=O)c2cc3c(s2)CCCCC3)CC1` the figure was 6.6% (inactive); with `CCN(CC)c1ccc(NC(=O)Cn2c(C(C)NC(=O)c3ccc(C)cc3)nc3ccccc32)cc1` (stereo not given), 1.1% (inactive); with `CC(NC(=O)CCc1nnc(CCCc2ccccc2)o1)c1ccccc1` (stereo not given), -2.7% (inactive).
Regarding `Cc1ccc(NS(=O)(=O)c2cc(C(=O)O)ccc2Cl)cc1`, the inhibition is 5.6% (inactive).
The value for `COc1ccc(-c2cn[nH]c2-c2ccc(OCC(=O)NN)cc2O)cc1OC` was -2.6% (inactive); that for `NCC(O)COCCC12CC3CC(CC(C3)C1)C2` (stereo not given) was 5.8% (inactive).
The value for `CCCCn1c(NC(=O)c2ccccc2)c(C#N)c2nc3ccccc3nc21` was -12.6% (inactive); that for `O=C(NCCCN1CCN(c2ccc(F)cc2)CC1)NC12CC3CC(CC(C3)C1)C2` was -1.6% (inactive); that for `Clc1ccc(-c2nnnn2-c2ccc(Cl)cc2)cc1` was 7.1% (inactive).
`COc1cc(/C=C(/NC(=O)c2ccccc2)C(=O)N2CCOCC2)c([N+](=O)[O-])cc1OC`: the inhibition was 13.2% (inactive).
With `O=C(O)CC/C(=N\NC(=O)CNC(=O)/C=C/c1ccccc1)c1ccccc1` the figure was 2.6% (inactive); with `O=C(CSc1nc2ccccc2s1)N1CCCCC1`, 7.6% (inactive); with `CC(C)(C)c1nn(-c2ccccc2)c2[nH]c(=O)c(CNc3ccc4c(c3)OCCO4)cc12`, 16.1% (inactive).
With `O=C(NC1CCN(Cc2ccc(F)cc2)CC1)c1ccccc1` the figure was 6.4% (inactive).
The value for `Cc1csc(NC(=O)c2cccc(S(=O)(=O)N3CCN(C)CC3)c2)n1` was 5% (inactive); that for `NC(=O)C1CCN(C(=O)C2CC(=O)N(c3ccc(F)cc3)C2)CC1` (stereo not given) was -0.2% (inactive).
Take `Cc1ccc(/C=N/Nc2nc(C)cc(C)n2)cc1`: the inhibition was 0.6% (inactive).
With `CCOC(=O)c1c(N)sc(C(O)(C(F)(F)F)C(F)(F)F)c1-c1ccc(OC)cc1OC` the figure was 22.9% (inactive); with `O=C(CSc1nc2ccccc2[nH]1)N=Nc1c(O)[nH]c2ccccc12`, -8.4% (inactive).
The value for `COc1ccc2[nH]c(=O)c(COC(=O)c3ccco3)cc2c1` was -0.6% (inactive); that for `Cc1cccc(C)c1NC(=O)C(Cl)C(=O)c1ccccc1` (stereo not given) was 2.5% (inactive).
With `O=C(O)c1cccc(S(=O)(=O)Nc2ccc(OCc3ccccc3)cc2)c1` the figure was 1.6% (inactive).
In the case of `COc1ccc(Cn2ccnc2SCC(=O)Nc2nnc(C)s2)cc1`, the inhibition was -0.9% (inactive).
The value for `CCOC(=O)c1c(C)[nH]c(C)c1S(=O)(=O)NCCN1CCN(c2cc(Cl)ccc2C)CC1` was 11.1% (inactive); that for `COc1ccc2[nH]cc(C(O)CN3CCC(C(N)=O)CC3)c2c1` (stereo not given) was 28.7% (inactive); that for `CC(Nc1c([N+](=O)[O-])c(=O)oc2ccccc12)C(Cl)c1ccccc1` (stereo not given) was 22% (inactive).
In the case of `CN(C)/C=N/c1nc2nccc(-c3ccccc3)n2n1`, the inhibition was -4.1% (inactive).
The value for `O=S(=O)(c1ccc(Br)cc1)c1nc(-c2ccco2)oc1NCC1CCCO1` (stereo not given) was -16.8% (inactive); that for `O=C(O)c1ccccc1NCc1ccsc1` was -6.3% (inactive); that for `C#CCOc1c(Br)cc(/C=N/O)cc1OCC` was -2.8% (inactive).
The value for `COc1cccc(NC(=O)C23CCC(C)(C(=O)O2)C3(C)C)c1` (stereo not given) was -7.9% (inactive); that for `Cc1cccn2c(=O)c3cc(C(=O)NCc4ccco4)c(=N)n(C(C)C)c3nc12` was 45.5% (inactive).
With `Cc1ccccc1NC(=O)CCS(=O)(=O)c1cccc2nonc12`, the inhibition was 2.7% (inactive).
Regarding `COc1ccc(C2=NN(c3ccccc3)C(=O)/C2=C\c2ccc(O)c(OC)c2)cc1`, the inhibition was -6.3% (inactive).
In the case of `CS(=O)(=O)CCC(C(=O)OCC(=O)c1ccc(Cl)cc1)N1C(=O)c2ccccc2C1=O` (stereo not given), the inhibition is -0.1% (inactive).
